Screens from PubChem.
Only some compounds are listed: those with a hit (about 4.1% of all), similar ones and a draw of the others.
ssDAF12 agonist – S. stercoralis DAF-12 activation, primary screen | HEK293 ssDAF-12/GRIP1 lit1-tk-luc reporter, luminescence; % of 3 µM dafachronic acid response | activation, % at 6.8 µM | hit rate 1% among 370,000;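 active = activation above the mean over all tested compounds plus 3 SD, cut at about 0.9% in these data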;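 also: 0% = DMSO-only wells and 100% = 3 µM delta7-dafachronic acid wells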
hcDAF12 agonist – H. contortus DAF-12 activation, primary screen | activation, % at 6.8 µM | HEK293 hcDAF-12 lit1-tk-luc reporter, luminescence; 0% DMSO, 100% Δ7-dafachronic acid | hit rate 1.4% among 370,000;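 active = activation above the mean of all tested compounds plus 3 SD, cut at about 5.5% in these data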;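 also: 100% = response to 3 µM Δ7-dafachronic acid high control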
DAX1 inh-1 – inhibitors of human orphan nuclear receptor DAX1 (NR0B1); HEK293 Gal4-DAX1 luciferase reporter, luminescence; P51843; inhibition, % at 6.75 µM; hit rate 0.99% among 340,000; AID 504766;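 active = inhibition above the mean over all tested compounds plus 3 SD, cut at about 4.2% in these data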;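 also: 0% = DAX1-transfected cells with DMSO and 100% = empty-vector control cells with DMSO; inhibition shows as a rise in luminescence from relieved DAX1 repression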
Target sequence (P51843 207-470 limits assumed): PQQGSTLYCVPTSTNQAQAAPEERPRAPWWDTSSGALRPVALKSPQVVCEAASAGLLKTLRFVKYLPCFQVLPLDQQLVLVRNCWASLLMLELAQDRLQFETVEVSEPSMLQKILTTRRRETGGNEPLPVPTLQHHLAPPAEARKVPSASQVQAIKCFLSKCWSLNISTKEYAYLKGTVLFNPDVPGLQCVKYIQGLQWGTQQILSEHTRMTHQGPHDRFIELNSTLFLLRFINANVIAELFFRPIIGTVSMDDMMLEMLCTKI
hgDAF-12 ag – agonists of H. glycines DAF-12 nuclear receptor | HEK293 GAL4-hgDAF12 UAS-luciferase reporter, agonist luminescence; normalized to butyrate control | activation, % at 6.8 µM | hit rate 1.8% among 370,000;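 active = activation above a cutoff set at the mean of all screened compounds plus 3 SD, cut at about 10% in these data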;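 also: 0% = DMSO wells and 100% = sodium butyrate wells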
DAX1 inh-2 – blocks DAX1 repression of SF-1 activated StAR promoter; HEK293T StAR-luciferase reporter, SF-1/DAX-1 repression relief; inhibition, % at 6.8 µM; hit rate 1.1% among 370,000; AID 652010;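 active = inhibition above the mean over all tested compounds plus 3 SD, cut at about 3.6% in these data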;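 also: 0% = DAX-1 cells with DMSO and 100% = cells lacking DAX-1 with DMSO; higher inhibition means more luminescence from relief of DAX-1 repression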
Numbers without * were called inactive.

Screening COc1ccc(C2NN=C(c3ccc(C)cc3)S2)cc1 (stereo not given) returned ssDAF12 agonist -0.3, hcDAF12 agonist 4.1, DAX1 inh-1 4.1, hgDAF-12 ag 9.6 and DAX1 inh-2 1.9.
`CN(CCO)c1cccc2c1S(=O)(=O)N(Cc1cn(Cc3ccc(Cl)cc3)nn1)Cc1ccccc1O2` gave ssDAF12 agonist -1.4, hcDAF12 agonist -0.7, hgDAF-12 ag -1.3 and DAX1 inh-2 -1.9.
COC(=O)C1=C(C)N(Cc2cccc(C(F)(F)F)c2)C(=NCC2CC2)NC1c1ccc(F)cc1 (stereo not given) was read as ssDAF12 agonist -0.4, hcDAF12 agonist 1.8, hgDAF-12 ag 2.0 and DAX1 inh-2 3.1.
O=C(COC(=O)[C@H](Cc1c[nH]c2ccccc12)NC(=O)c1ccc(Cl)cc1)Nc1ccc2c(c1)OCO2 was read as ssDAF12 agonist 0.3, hcDAF12 agonist 1.5, DAX1 inh-1 1.3, hgDAF-12 ag 11.4* and DAX1 inh-2 1.2.
CCC(=O)NCc1csc(-c2cccs2)n1 was read as ssDAF12 agonist -0.4, hcDAF12 agonist 1.4, DAX1 inh-1 -1.1, hgDAF-12 ag 0.8 and DAX1 inh-2 0.6.
NS(=O)(=O)c1ccc(NC(=O)COC(=O)/C=C/c2ccc([N+](=O)[O-])cc2)cc1 was read as ssDAF12 agonist 3.0*, hcDAF12 agonist 0.1, DAX1 inh-1 -1.4, hgDAF-12 ag -0.9 and DAX1 inh-2 0.4.
`O=C(CCC1CCCC1)NCCCN1CCOCC1` gave ssDAF12 agonist -1.2, hcDAF12 agonist -0.2, DAX1 inh-1 0.7, hgDAF-12 ag 0.5 and DAX1 inh-2 0.0.
For CCOC(=O)c1ccc(N/C=C/C(=O)C(C)(C)C)cc1 the results were ssDAF12 agonist 0.1, hcDAF12 agonist -0.6, DAX1 inh-1 2.9, hgDAF-12 ag 13.1* and DAX1 inh-2 1.6.
`CCOC(=O)C1=C[C@@H](C(C)(C)C)N(S(=O)(=O)c2ccc([N+](=O)[O-])cc2)[C@H]1c1ccccc1Cl` gave ssDAF12 agonist -1.1, hcDAF12 agonist -0.2, hgDAF-12 ag 0.0 and DAX1 inh-2 -1.6.
`Cn1cc(CNC(=O)c2ccc3nc(Cc4ccccc4F)oc3c2)cn1` gave ssDAF12 agonist 0.0, hcDAF12 agonist 3.1, DAX1 inh-1 0.8, hgDAF-12 ag 4.3 and DAX1 inh-2 1.4.
For COc1cc(/C=N/NC(=O)C(Cc2c[nH]c3ccccc23)NC(=O)OCC(C)C)cc([N+](=O)[O-])c1OCc1ccccc1 (stereo not given) the results were ssDAF12 agonist 0.2, hcDAF12 agonist 1.3, DAX1 inh-1 5.2*, hgDAF-12 ag -1.8 and DAX1 inh-2 0.1.
`COc1ccc(-c2nnc(SCc3csc(N)n3)n2C)cc1` gave ssDAF12 agonist -0.9, hcDAF12 agonist -0.5, DAX1 inh-1 0.7, hgDAF-12 ag -0.8 and DAX1 inh-2 -0.8.
For C=CCN1C(=O)[C@@H](CC(=O)N2CCOCC2)[C@]2(C(=O)OCC)CCCCC/C=C/12 the results were ssDAF12 agonist -1.0, hcDAF12 agonist -0.9, hgDAF-12 ag 1.6 and DAX1 inh-2 0.6.
For COc1ccc(CNC(=O)[C@@H](NC(=O)C2CCN(C(=O)[C@@H](N)CCSC)CC2)C(C)C)cc1 the results were ssDAF12 agonist -1.0, hcDAF12 agonist -0.8, DAX1 inh-1 5.9*, hgDAF-12 ag -2.5 and DAX1 inh-2 0.2.
For CN1c2ccccc2Oc2nnc(Cl)cc21 the results were ssDAF12 agonist -1.5, hcDAF12 agonist -2.4, DAX1 inh-1 1.1, hgDAF-12 ag -0.9 and DAX1 inh-2 0.6.
Screening N=C(N)c1ccc(/C=C/c2ccc(C(=N)N)cc2O)cc1 returned ssDAF12 agonist -0.9, hcDAF12 agonist -1.5, DAX1 inh-1 5.1*, hgDAF-12 ag 2.5 and DAX1 inh-2 -0.2.
Cc1ccccc1Cn1nc(C)c(NC(=O)c2ccccc2)c1C was read as ssDAF12 agonist -0.7, hcDAF12 agonist -0.9, DAX1 inh-1 -1.0, hgDAF-12 ag 13.0* and DAX1 inh-2 -0.6.
For O=C(/C=C/c1ccco1)Nc1ccccn1 the results were ssDAF12 agonist -0.5, hcDAF12 agonist 3.9, DAX1 inh-1 -1.5, hgDAF-12 ag 13.1* and DAX1 inh-2 1.1.
Screening Cc1cc(C(C)(C)C)ccc1Oc1cccc2c1S(=O)(=O)N(C1CCCC1)CC(COCc1ccccc1)O2 (stereo not given) returned ssDAF12 agonist 0.0, hcDAF12 agonist -0.3, DAX1 inh-1 1.2, hgDAF-12 ag 3.2 and DAX1 inh-2 3.6*.
Cc1cc(Nc2ccc(F)cc2F)n2ncnc2n1 was read as ssDAF12 agonist -1.3, hcDAF12 agonist -0.8, DAX1 inh-1 4.9*, hgDAF-12 ag 1.2 and DAX1 inh-2 -0.1.
O=C(CCc1nnc(CCCc2ccccc2)o1)N1CCCCCC1 was read as ssDAF12 agonist -0.8, hcDAF12 agonist 2.4, DAX1 inh-1 5.0*, hgDAF-12 ag 5.8 and DAX1 inh-2 1.4.
`COC(=O)c1cc(NC(=O)NC2CCCCN(Cc3ccc(Cl)cc3)C2=O)cc(C(=O)OC)c1` (stereo not given) gave ssDAF12 agonist -1.1, hcDAF12 agonist -3.3, hgDAF-12 ag -0.4 and DAX1 inh-2 -1.5.
`O=C(Nc1ccc(-c2nc3cc(Cl)ccc3o2)cc1)C1CCCO1` (stereo not given) gave ssDAF12 agonist -0.6, hcDAF12 agonist 0.8, DAX1 inh-1 4.2, hgDAF-12 ag 12.0* and DAX1 inh-2 2.2.
Screening Brc1cccc2sc(N3CCCC3)nc12 returned ssDAF12 agonist 0.5, hcDAF12 agonist 2.6, DAX1 inh-1 1.4, hgDAF-12 ag 10.9* and DAX1 inh-2 1.1.
`O=C(NCc1cccnc1)Nc1ccccc1` gave ssDAF12 agonist 1.0*, hcDAF12 agonist 1.4, DAX1 inh-1 -0.1, hgDAF-12 ag 2.1 and DAX1 inh-2 0.3.
For CC(C)C[C@H](NC(=O)c1ccccc1)C(=O)N1CCC[C@H]1C(=O)NCc1ccccc1 the results were ssDAF12 agonist -0.4, hcDAF12 agonist -0.5, hgDAF-12 ag -0.2 and DAX1 inh-2 -1.2.
Screening CNS(=O)(=O)c1cccc(C(=O)OCC(=O)Nc2ccc(OC)cc2[N+](=O)[O-])c1 returned ssDAF12 agonist -1.8, hcDAF12 agonist -1.1, DAX1 inh-1 4.3*, hgDAF-12 ag -1.2 and DAX1 inh-2 -0.8.
For COC(=O)[C@]12C[C@H](CC(=O)NCCCCc3ccccc3)C(=O)N(Cc3ccc(Cl)cc3Cl)C1=C[C@H](C(C)C)O[C@@H]2C1CC1 the results were ssDAF12 agonist 0.1, hcDAF12 agonist -1.1, hgDAF-12 ag 0.4 and DAX1 inh-2 -0.5.
O=C(CCNC(=O)c1ccccc1Cl)Nc1nc2ccccc2s1 was read as ssDAF12 agonist 0.6, hcDAF12 agonist 6.4*, DAX1 inh-1 1.9, hgDAF-12 ag 8.9 and DAX1 inh-2 3.1.
CC(C)(C)OC(=O)N1CCC[C@@H]1C(=O)N1CCC[C@H]1C(=O)NCc1ccccc1 was read as ssDAF12 agonist -1.3, hcDAF12 agonist -0.3, hgDAF-12 ag -0.6 and DAX1 inh-2 0.1.
`CCCc1cc(=O)oc2cc(C)cc(OCC(=O)N3C[C@H]4C[C@@H](C3)c3cccc(=O)n3C4)c12` gave ssDAF12 agonist -1.7, hcDAF12 agonist -1.0, hgDAF-12 ag 0.0 and DAX1 inh-2 0.8.
Cn1c(SCC(=O)NCCc2ccccc2)ncc(C(=O)Nc2ccc(F)cc2)c1=O was read as ssDAF12 agonist 0.9*, hcDAF12 agonist 2.7, DAX1 inh-1 0.4, hgDAF-12 ag 2.4 and DAX1 inh-2 2.4.
